Screening results deposited in PubChem by The Scripps Research Institute Molecular Screening Center.
CHO-K1 Ca antag: M1 antagonist counterscreen hit in parental CHO-K1 cells; ATP-induced calcium, Fluo-8 fluorescence; actives 0.6% (n = 360,000); inhibition, % at 3 µM;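 active means inhibition above a per-plate cutoff, the plate's mean sample inhibition plus 3 SD, cut at about 24% in these data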;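 further: 0% = DMSO plus EC80 ATP and 100% = DMSO alone without ATP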
M1 ag: human M1 muscarinic receptor agonism; activation, % at 3 µM; AID 588814; CHO-K1 hM1, Fluo-8 calcium fluorescence, agonist mode; 0% DMSO, 100% acetylcholine EC100; actives 0.33% (n = 360,000);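 active means activation above the run's mean compound activation plus 3 SD, cut at about 16% in these data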;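 further: peak over basal fluorescence ratio within a 140 s kinetic read after compound addition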
Target sequence (P11229 whole entry, looked up): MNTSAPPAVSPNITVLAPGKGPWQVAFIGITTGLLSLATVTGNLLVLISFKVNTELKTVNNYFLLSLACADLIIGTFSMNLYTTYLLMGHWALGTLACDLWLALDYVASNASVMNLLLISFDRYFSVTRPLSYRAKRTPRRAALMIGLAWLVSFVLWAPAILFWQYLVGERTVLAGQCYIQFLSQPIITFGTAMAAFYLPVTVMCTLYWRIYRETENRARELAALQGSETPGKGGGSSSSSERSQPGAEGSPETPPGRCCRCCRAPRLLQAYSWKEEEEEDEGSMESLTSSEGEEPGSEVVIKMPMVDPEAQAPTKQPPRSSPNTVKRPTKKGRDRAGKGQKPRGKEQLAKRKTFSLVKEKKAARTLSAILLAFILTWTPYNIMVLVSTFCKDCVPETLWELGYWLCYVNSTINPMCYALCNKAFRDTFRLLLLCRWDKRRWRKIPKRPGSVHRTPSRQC
M1 PAM parental: M1 PAM counterscreen hit in parental CHO-K1 cells. ATP EC20, Fluo-8 calcium fluorescence; 0% at ATP EC20, 100% at ATP max. activation, % at 3 µM. actives 0.02% (n = 360,000);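 active means activation above the run cutoff, the mean activation of all test compounds plus 3 SD, cut at about 40% in these data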;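 further: peak over basal fluorescence ratio in a 140 s read after ATP addition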
M1 PAM: potentiates human M1 receptor response to acetylcholine; P11229; CHO-K1 hM1, Fluo-8 calcium fluorescence, ACh EC20; 0% = ACh EC20, 100% = maximal ACh; activation, % at 3 µM; actives 0.088% (n = 360,000); in the data active means activation above about 19%, passing the limit was not always enough
CHO-K1 Ca ag: nonselective activator or artifact in parental CHO-K1 cells | Fluo-8 calcium fluorescence; scaled to maximal ATP response, vehicle zero | activation, % at 3 µM | actives 0.48% (n = 360,000); in the data active means activation above about 15%;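 further: untransfected CHO-K1 host cells lacking M1 receptor as counterscreen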
CHRM1 antagonist: human CHRM1 antagonism; actives 1.3% (n = 360,000); CHO-K1 hM1, Fluo-8 calcium fluorescence, ACh EC80 antagonist; P11229; inhibition, % at 3 µM;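 active means percent inhibition above its own plate's cutoff, namely the mean of that plate's compound wells plus 3 SD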;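 further: peak over basal fluorescence ratio during 140 s after agonist addition; 0% = ACh EC80 plus DMSO and 100% = DMSO alone without agonist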
An asterisk follows results filed as active. Shown are actives, neighbours in structure and some others; about 2.4% of the full set was active somewhere.

What do the screens show for `O=C(Nc1ccc(Cl)cc1)Nc1nc(-c2ccccc2O)cs1`?
CHO-K1 Ca antag: 15.3; M1 ag: 8.6; M1 PAM parental: -9.0; M1 PAM: -11.0; CHO-K1 Ca ag: 16.6*; CHRM1 antagonist: 35.3*

How did CN(C)C1(CNC(=O)Nc2ccccc2)CCCCC1 do in these assays?
CHO-K1 Ca antag: -7.6; M1 ag: -7.8; M1 PAM parental: 12.5; M1 PAM: 7.0; CHO-K1 Ca ag: 1.2; CHRM1 antagonist: -8.7

How did CC(C)(C)NC(=O)C1(N2C(=O)c3ccccc3C2=O)CCCC1 do in these assays?
CHO-K1 Ca antag: 0.6; M1 ag: -3.6; M1 PAM parental: 3.3; M1 PAM: 2.9; CHO-K1 Ca ag: -0.2; CHRM1 antagonist: -8.8

What do the screens show for `CN(c1ccc(C(=O)Nc2ccccn2)cc1)S(=O)(=O)c1ccccc1`?
CHO-K1 Ca antag: -10.2; M1 ag: -0.8; M1 PAM parental: 13.9; M1 PAM: 10.8; CHO-K1 Ca ag: 0.5; CHRM1 antagonist: -8.1

Results for Nc1nc(-c2ccccc2)nc2nonc12 ?
CHO-K1 Ca antag: -9.0; M1 ag: -3.6; M1 PAM parental: 15.7; M1 PAM: 6.3; CHO-K1 Ca ag: 0.6; CHRM1 antagonist: -12.0

Results for O=C(CCn1c(=O)oc2ccccc21)NCc1ccc2c(c1)OCO2 ?
CHO-K1 Ca antag: -8.2; M1 ag: -8.6; M1 PAM parental: 23.4; M1 PAM: 8.3; CHO-K1 Ca ag: 0.4; CHRM1 antagonist: -18.1

Results for O=S(=O)(Nc1cccnc1)c1ccccc1 ?
CHO-K1 Ca antag: -6.2; M1 ag: -6.1; M1 PAM parental: 7.7; M1 PAM: 12.6; CHO-K1 Ca ag: -0.1; CHRM1 antagonist: -12.1

How did CCOC(=O)c1ccc(N2CCN(c3ccccc3F)CC2)c(NC(=O)Nc2cccc(OC)c2)c1 do in these assays?
CHO-K1 Ca antag: 41.2*; M1 ag: 0.8; M1 PAM parental: -4.5; M1 PAM: -12.2; CHO-K1 Ca ag: 6.1; CHRM1 antagonist: 31.6*

Results for COc1ccc(CCNc2nc(C)nc3c2oc2ccccc23)cc1OC ?
CHO-K1 Ca antag: 16.3; M1 ag: 5.2; M1 PAM parental: -0.5; M1 PAM: -12.6; CHO-K1 Ca ag: 12.5; CHRM1 antagonist: 30.2

What do the screens show for `CC(=O)Nc1sc2c(c1C(c1ccccn1)N1CCN(C)CC1)CCCC2` (stereo not drawn)?
CHO-K1 Ca antag: 0.7; M1 ag: -5.3; M1 PAM parental: -6.8; M1 PAM: -21.2; CHO-K1 Ca ag: 0.4; CHRM1 antagonist: 47.9*

What do the screens show for `CN(C(=O)c1cccc(NC(=O)Cc2ccc(NC(=O)C3CCCN(C(=O)C4CC4)C3)cc2)c1)C1CCC1` (stereo not drawn)?
CHO-K1 Ca antag: -4.2; M1 ag: -1.3; M1 PAM parental: 17.8; M1 PAM: 5.8; CHO-K1 Ca ag: 0.4; CHRM1 antagonist: -10.1

How did O=C1c2ccccc2C(=O)N1CCCc1nc2ccccc2c(=O)n1CCCn1ccnc1 do in these assays?
CHO-K1 Ca antag: 30.1*; M1 ag: -6.1; M1 PAM parental: -1.2; M1 PAM: 8.3; CHO-K1 Ca ag: 0.3; CHRM1 antagonist: 2.7

Results for CN(C)C(=O)c1ccc(Nc2nc(-c3cccs3)nc3ccccc23)cc1 ?
CHO-K1 Ca antag: 17.6; M1 ag: -2.1; M1 PAM parental: -2.3; M1 PAM: -14.8; CHO-K1 Ca ag: 5.0; CHRM1 antagonist: 25.8*

How did CCOC(=O)c1oc2c(C)c(O)ccc2c(=O)c1-c1nncn1-c1ccccc1 do in these assays?
CHO-K1 Ca antag: 30.9*; M1 ag: 0.9; M1 PAM parental: -6.4; M1 PAM: 5.0; CHO-K1 Ca ag: 0.2; CHRM1 antagonist: 0.4

Results for Nc1[nH]c(C(=O)c2ccccc2)c(-c2ccccc2C(F)(F)F)c1C(=O)NCc1cccc2ccccc12 ?
CHO-K1 Ca antag: -16.1; M1 PAM parental: 9.9; CHO-K1 Ca ag: 0.6

Results for Cc1ccc(-c2csc(N3CCC(NS(=O)(=O)c4ccc5c(c4)OCCO5)CC3)n2)cc1 ?
CHO-K1 Ca antag: 17.8; M1 ag: 3.3; M1 PAM parental: 12.6; M1 PAM: -8.9; CHO-K1 Ca ag: 7.1; CHRM1 antagonist: 18.5*

What do the screens show for `CC(Oc1ccc(Cl)cc1)C(=O)Nc1ccc(S(=O)(=O)N2CCOCC2)cc1` (stereo not drawn)?
CHO-K1 Ca antag: 5.0; M1 ag: 38.0*; M1 PAM parental: 13.5; M1 PAM: -3.3; CHO-K1 Ca ag: 36.2*; CHRM1 antagonist: 8.4

What do the screens show for `CN(C)c1ccc(/C=C(/C(=O)c2ccc(Cl)cc2Cl)n2cncn2)cc1`?
CHO-K1 Ca antag: 8.1; M1 ag: 14.6; M1 PAM parental: 12.3; M1 PAM: -1.5; CHO-K1 Ca ag: 17.9*; CHRM1 antagonist: 7.8

How did C=C1CCC2C(C)(C(=O)O)CCCC2(C)C1CCC(CO)CCO (stereo not drawn) do in these assays?
CHO-K1 Ca antag: -10.7; M1 ag: -2.6; M1 PAM parental: -2.5; M1 PAM: 3.2; CHO-K1 Ca ag: 0.0; CHRM1 antagonist: -5.9

How did Cc1ccc(NC(=O)c2ccc(Cl)c(S(=O)(=O)N3CCc4ccccc43)c2)nc1 do in these assays?
CHO-K1 Ca antag: 9.8; M1 ag: -2.3; M1 PAM parental: 3.1; M1 PAM: 5.2; CHO-K1 Ca ag: -0.4; CHRM1 antagonist: -3.8

Results for CCSc1nc2c(c(=O)n(C)c(=O)n2C)n1Cc1ccc(Cl)cc1 ?
CHO-K1 Ca antag: -15.3; M1 ag: -3.5; M1 PAM parental: 21.6; M1 PAM: -3.4; CHO-K1 Ca ag: 1.3; CHRM1 antagonist: -5.8

What do the screens show for `CCC(=O)c1ccc(OC(=O)c2ccc(Br)o2)cc1`?
CHO-K1 Ca antag: -0.2; M1 ag: 80.6*; M1 PAM parental: 0.2; M1 PAM: -12.0; CHO-K1 Ca ag: 43.1*; CHRM1 antagonist: 10.9

Results for CCOc1ccc(NS(=O)(=O)c2ccc(C(=O)N3CCCC(C)C3)cc2)cc1 (stereo not drawn) ?
CHO-K1 Ca antag: 7.6; M1 ag: 38.7*; M1 PAM parental: -5.2; M1 PAM: -14.1; CHO-K1 Ca ag: 31.5*; CHRM1 antagonist: 28.1*

Results for Cc1ccc(Nc2ccc(-n3ccnc3)nn2)cc1C ?
CHO-K1 Ca antag: -6.6; M1 ag: -4.5; M1 PAM parental: 3.2; M1 PAM: 2.4; CHO-K1 Ca ag: -0.1; CHRM1 antagonist: -9.1

Results for C[C@@H](N)C(=O)NC[C@H]1O[C@@H](n2cnc3c(N)ncnc32)[C@H](O)[C@@H]1O ?
CHO-K1 Ca antag: -16.4; M1 ag: -3.2; M1 PAM parental: 15.7; M1 PAM: 5.0; CHO-K1 Ca ag: 0.5; CHRM1 antagonist: -7.3

How did O=C1C(=Cc2cn(-c3ccccc3)nc2-c2ccc(OCc3ccccc3)cc2)SC(=S)N1CCS(=O)(=O)O do in these assays?
CHO-K1 Ca antag: -3.1; M1 ag: -1.8; M1 PAM parental: 3.6; M1 PAM: 11.9; CHO-K1 Ca ag: 1.7; CHRM1 antagonist: -23.5
